From PubChem BioAssay (Tox21)
Results filed as inconclusive are left out. Where a call stands in place of a potency, no number is given. Activity calls are given as the source filed them. Calls follow the shape of the dose curve; as a rule, active = well fitted activation curve with a large enough effect in the signal ratio in the repeat runs (not every such curve was filed as active); inconclusive = weak or mixed curves, or effect the other way; inactive = no such curve, though single readings can be large or run the other way; the % refers to the signal ratio.

These compounds were tested against Glucocorticoid receptor (Homo sapiens) (UniProt P04150) (assay: qHTS assay to identify small molecule agonists of the glucocorticoid receptor (GR) signaling pathway (AID 720691)). Details: GR-bla HeLa, beta-lactamase reporter ratio, 18 h; series mostly up to 62.4 µM.
Sequence of Glucocorticoid receptor (Homo sapiens) (P04150 whole entry, looked up): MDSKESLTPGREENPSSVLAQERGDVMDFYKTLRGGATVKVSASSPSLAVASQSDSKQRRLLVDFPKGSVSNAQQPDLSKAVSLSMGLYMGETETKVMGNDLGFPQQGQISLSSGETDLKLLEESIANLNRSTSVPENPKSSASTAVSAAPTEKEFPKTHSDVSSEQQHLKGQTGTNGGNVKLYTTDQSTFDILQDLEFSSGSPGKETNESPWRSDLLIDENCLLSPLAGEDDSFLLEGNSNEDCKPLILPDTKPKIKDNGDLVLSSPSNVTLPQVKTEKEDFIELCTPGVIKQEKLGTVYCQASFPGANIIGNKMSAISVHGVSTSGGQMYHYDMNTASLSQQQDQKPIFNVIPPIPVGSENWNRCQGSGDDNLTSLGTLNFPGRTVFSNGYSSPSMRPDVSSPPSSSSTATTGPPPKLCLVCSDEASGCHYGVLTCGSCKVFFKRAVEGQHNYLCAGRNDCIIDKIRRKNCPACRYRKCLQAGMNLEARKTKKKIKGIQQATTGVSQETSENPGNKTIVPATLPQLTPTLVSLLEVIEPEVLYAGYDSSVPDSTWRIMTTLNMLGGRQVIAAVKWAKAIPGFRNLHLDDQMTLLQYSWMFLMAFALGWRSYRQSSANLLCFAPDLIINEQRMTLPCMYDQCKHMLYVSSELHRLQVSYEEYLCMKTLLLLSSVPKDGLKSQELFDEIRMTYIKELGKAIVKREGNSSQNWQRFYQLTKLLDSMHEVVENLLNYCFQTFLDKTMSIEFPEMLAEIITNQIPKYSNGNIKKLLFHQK
From the text: U.S. Tox21 Program National Center for Advancing Translational Sciences [NCATS] NIH Chemical Genomics Center [NCGC] U.S. Environmental Protection Agency [EPA] National Institutes of Environmental Health Sciences [NIEHS] National Toxicology Program [NTP] U.S. Food and Drug Administration [FDA] Tox21 Assay Overview: The Glucocorticoid receptor (GR) is one of the members of the nuclear receptor family of ligand-dependent transcription factors. GR plays a critical role in carbohydrate, protein and lipid metabolisms and programmed cell death. CellSensor GR-bla HeLa cell line (Invitrogen) contains a beta-lactamase reporter gene under the control of the glucocorticoid response element stably integrated into HeLa cells, a cervical cancer cell line that expresses glucocorticoid receptor. The activation of the reporter gene under culture conditions can be detected by fluorescence intensity. This cell line has been used to screen the Tox21 10K compound library and to identify the compounds that activate the GR signaling.
Tox21 Assay Protocol Summary: The GR-bla HeLa cells were dispensed at 1500 cells/6 ul/well in 1536-well black wall/clear bottom plates using a Multidrop Combi (ThermoFisher Scientific, Waltham, MA) dispenser. After the assay plates were incubated at a 37 C/5% CO2 incubator for 4 hours, 23 nL of compounds dissolved in DMSO, positive controls or DMSO only was transferred to the assay plate by a pintool station (Kalypsys, San Diego, CA). The plates were incubated at 37 C for 18 hours. After 1 uL of LiveBLAzerTM B/G FRET substrate was added using a Flying Reagent Dispenser (Aurora Discovery, San Diego, CA), the plates were incubated at room temperature for 2 hours, and fluorescence intensity was measured by an Envision plate reader (PerkinElmer, Shelton, CT).
Potency is read from the fitted curve at half-maximal effect.

Row | SMILES | Potency
1 | CC(C)=CCOC(=O)c1ccccc1 | inactive
2 | CCCCCCCCOS(=O)(=O)O | inactive
3 | CC(C)CCCCOC(=O)c1ccccc1C(=O)OCCCCC(C)C | inactive
4 | CCCCCCCC/C=C\CCCCCCCC(=O)OCCCC | inactive
5 | CN(CCOc1ccc(NS(C)(=O)=O)cc1)CCc1ccc(NS(C)(=O)=O)cc1 | 7.56 µM (active)
6 | CCCC(=O)C(C)=O | inactive
7 | NS(=O)(=O)c1ccc(NC(=O)CCC(=O)O)cc1 | inactive
8 | CCOC(=O)CC(=O)c1ccccc1 | inactive
9 | CCCOC(OCCC)OCCC | inactive
10 | O=C1c2cccc3c2[C@H](CCC3)CN1[C@@H]1CN2CCC1CC2 | inactive
11 | O=C1O[C@@H]2[C@@H](O)[C@H](O)O[C@@H]2[C@H]1O | inactive
12 | C=C(C)C1CCC(C)(O)CC1 (stereo not given) | inactive
13 | C=COCCOCCOCCOC=C | inactive
14 | O=S(=O)(O)c1ccc2cc(O)c(S(=O)(=O)O)cc2c1 | inactive
15 | CC(C)(C)c1n[nH]c(=S)n(N)c1=O | inactive
16 | O=C1c2ccccc2C(=O)N1CCl | inactive
17 | Cc1ccccc1N=O | inactive
18 | CCCCCCCCC1CCC(=O)O1 (stereo not given) | 43.6 µM (active)
19 | CC(C(=O)O)c1ccc2c(c1)CC(=O)c1ccccc1S2 (stereo not given) | inactive
20 | Cc1cc(Cl)c(C)cc1Cl | inactive

Row | SMILES | Potency
21 | COCCOCCOCCOCCOCCO | inactive
22 | O=S(=O)(O)CCN1CCN(CCO)CC1 | inactive
23 | C[C@@H]1O[C@@H](O[C@@H]2[C@@H](O)[C@H](OCCc3ccc(O)c(O)c3)O[C@H](CO[C@@H]3O[C@H](CO)[C@@H](O)[C@H](O)[C@H]3O)[C@H]2OC(=O)/C=C/c2ccc(O)c(O)c2)[C@H](O)[C@H](O)[C@H]1O | inactive
24 | O=Cc1ccc(Cl)c(Cl)c1 | inactive
25 | OCCCCC(O)CO (stereo not given) | inactive
26 | Nc1cccc(O)c1 | inactive
27 | CC(=O)OC(C)OC(=O)C(C)c1ccc(-c2ccccc2)c(F)c1 (stereo not given) | inactive
28 | CC(CN)CC(C)(C)CCN (stereo not given) | inactive
29 | C[C@@H](O)[C@H]1C(=O)N2C(C(=O)O)=C(SCCN=CN)C[C@H]12 | inactive
30 | CCCCOC(=O)c1ccccc1 | inactive
31 | CC(CC=O)CCCC(C)(C)O (stereo not given) | inactive
32 | O=C(CCNNC(=O)c1ccncc1)NCc1ccccc1 | inactive
33 | CCNC(=O)C1CC(C)CCC1C(C)C (stereo not given) | inactive
34 | CNC(=O)[C@H]1O[C@@H](n2cnc3c(NCc4cc(Cl)ccc4OCc4cc(C)no4)ncnc32)[C@H](O)[C@@H]1N | inactive
35 | O=P(O)(O)OP(=O)(O)O | inactive
36 | O=C(OCc1ccccc1)C(=O)OCc1ccccc1 | inactive
37 | CN1C(C)(C)CCCC1(C)C | inactive
38 | CC(C)c1ccc2cc(C(C)C)ccc2c1 | inactive
39 | CO[C@@H]1[C@@H](OC(N)=O)[C@@H](O)[C@H](Oc2ccc3c(O)c(NC(=O)c4ccc(O)c(CC=C(C)C)c4)c(=O)oc3c2C)OC1(C)C | inactive
40 | COc1cc(C(=S)N2CCOCC2)cc(OC)c1OC | inactive
